From PubChem BioAssay
Shown are actives, neighbours in structure and some others; about 12% of the full set was active somewhere.
G9a inh – qHTS Assay for Inhibitors of Histone Lysine Methyltransferase G9a. Histone-lysine N-methyltransferase EHMT2 (Homo sapiens), Q96KQ7. G9a H3K9 monomethylation, AlphaScreen, 2 h. Potency, µM (highest dose often 102 µM), hits mostly inhibitors. 8.8% of 350,000 active. AID 504332, 2011; also: nearly all actives have a fitted effect of over 75% in size
Target sequence (Q96KQ7 913-1193 limits assumed): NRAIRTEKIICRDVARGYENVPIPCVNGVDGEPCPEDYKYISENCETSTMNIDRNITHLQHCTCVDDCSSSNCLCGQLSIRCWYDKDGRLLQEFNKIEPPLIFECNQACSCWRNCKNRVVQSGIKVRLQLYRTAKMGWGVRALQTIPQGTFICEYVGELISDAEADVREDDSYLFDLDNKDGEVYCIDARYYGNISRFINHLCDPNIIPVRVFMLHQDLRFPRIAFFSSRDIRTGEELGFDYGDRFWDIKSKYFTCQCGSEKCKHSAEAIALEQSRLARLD
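AlphaScreen detection with an anti-monomethyl H3K9 antibody quantified product after a 2 h room-temperature reaction containing 500 nM biotinylated H3K9 peptide, 20 µM SAM and 20 nM enzyme, which had been preincubated 15 min with compound.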
JMJD2A Tudor – qHTS Assay for Inhibitors of JMJD2A-Tudor Domain; Lysine-specific demethylase 4A (Homo sapiens), O75164; AlphaScreen JMJD2A-Tudor / H3K4me3 peptide binding; Potency, µM (titrated, usually from 114 µM), most hits filed as inhibitors; 4.4% of 390,000 active; AID 504339, 2011; also: nearly all actives have a fitted effect of over 50% in size
Sfp inh – qHTS Assay for Inhibitors of Bacillus subtilis Sfp phosphopantetheinyl transferase (PPTase); 4'-phosphopantetheinyl transferase ffp (Bacillus subtilis), Q9F4F7; Biochemical Sfp PPTase activity, qHTS; Potency, µM, hits mostly inhibitors; 3.5% of 310,000 active; AID 1490, 2009;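 also: the enzyme is Sfp with the accession as filed and its product quenches rhodamine fluorescence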
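Compounds were incubated with enzyme (final 15 nM) for 15 min at room temperature before substrate addition started the reaction. Fluorescence at 525 nm excitation, 598 nm emission was recorded immediately and after 30 minutes.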
HP1b binding inh – HTS for Inhibitors of HP1-beta Chromodomain Interactions with Methylated Histone Tails; 0.56% of 390,000 active; AlphaScreen HP1-beta / biotin-H3K9me3 peptide binding; AID 540317, 2011; Potency, µM (series often up to 114 µM), most hits filed as inhibitors; also: nearly all actives have a fitted effect of over 70% in size
Target sequence (P83916 whole entry, looked up): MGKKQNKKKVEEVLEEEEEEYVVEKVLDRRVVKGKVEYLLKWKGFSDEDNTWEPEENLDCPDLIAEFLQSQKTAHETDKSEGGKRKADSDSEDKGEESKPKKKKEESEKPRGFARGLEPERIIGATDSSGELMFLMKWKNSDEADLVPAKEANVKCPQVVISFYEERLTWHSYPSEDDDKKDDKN
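Compound inhibition of the preformed complex between 50 nM HP1-beta and 50 nM biotinylated H3K9me3 peptide was read by AlphaScreen. Buffer was PBS pH 7.4 with 0.01% Tween-20. Incubations ran 30 min at room temperature, with 10 ug/mL donor/acceptor beads.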
BAZ2B inh – qHTS Assay for Inhibitors of BAZ2B. 4.4% of 360,000 active. Bromodomain adjacent to zinc finger domain protein 2B (Homo sapiens), Q9UIF8. Potency, µM (doses to about 114 µM), most hits filed as inhibitors. AlphaScreen BAZ2B-H3K14Ac peptide displacement; also: nearly all actives have a fitted effect of over 60% in size
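AlphaScreen displacement of biotin-H3(5-23)K14Ac peptide (50 nM final) from BAZ2B (50 nM final) in PBS pH 7.4, 0.01% Tween-20; complex preformed 30 min RT, then compounds (top 110 uM) 30 min RT, beads 20 min dark.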
A number is an active result; ! = a repeat was not active; [ ] = dose if it differs, or a comment. Calls follow the shape of the dose curve; as a rule, active = well fitted curve in the direction sought with a large enough effect; inconclusive = small, poorly fitted or top-dose-only effect, or another doubt; inactive = no such curve, though single readings can be large; an effect the other way counts as inactive or inconclusive.

What do the screens show for `CCC(C)NC(=O)c1ccccc1NC(=O)C1COc2ccccc2O1` (centres undefined)?
G9a inh: inactive; JMJD2A Tudor: inactive; Sfp inh: inactive; HP1b binding inh: inactive; BAZ2B inh: inactive

How did CC12CCC(C(=O)N(CCCCN3CCN(Cc4ccccc4)CC3)C1=O)C2(C)C (centres undefined) do in these assays?
G9a inh: 56.2µM; JMJD2A Tudor: inconclusive; Sfp inh: inactive; HP1b binding inh: inactive; BAZ2B inh: inactive

Results for Cc1ccc(C(=O)c2cn(Cc3ccc(Cl)cc3)c3nc(C)ccc3c2=O)cc1 ?
G9a inh: inactive[12.7 µM]; JMJD2A Tudor: inconclusive; HP1b binding inh: inactive; BAZ2B inh: inactive

Results for Cc1ccccc1-c1noc(-c2cc3ccccc3oc2=O)n1 ?
G9a inh: inactive; JMJD2A Tudor: inactive; HP1b binding inh: inactive; BAZ2B inh: inactive

What do the screens show for `CCn1c(SCC(=O)NCCc2ccccc2)nnc1-c1ccco1`?
G9a inh: 40µM; JMJD2A Tudor: inactive; Sfp inh: inconclusive; HP1b binding inh: inactive; BAZ2B inh: inactive

What do the screens show for `CSC[C@H](NC(=O)Cc1c(C)c2cc3c(C)c(C)oc3cc2oc1=O)C(=O)N[C@@H](Cc1ccccc1)C(=O)O`?
G9a inh: inactive[12.7 µM]; JMJD2A Tudor: inactive; Sfp inh: inactive; HP1b binding inh: inactive; BAZ2B inh: inactive

Results for COc1ccc(NC(=O)NCCCN2CCCC2=O)cc1 ?
G9a inh: inconclusive; JMJD2A Tudor: inactive; Sfp inh: inactive; HP1b binding inh: inactive; BAZ2B inh: inactive

What do the screens show for `Cc1cc(C)nc(N2N=C(C(C)(C)C)CC2=O)n1`?
G9a inh: 3.5µM; JMJD2A Tudor: inconclusive; Sfp inh: inactive; HP1b binding inh: inactive; BAZ2B inh: inactive

What do the screens show for `Cc1ccccc1NC(=S)N(CCc1c(C)[nH]c2ccc(F)cc12)Cc1cccnc1`?
G9a inh: 56µM; JMJD2A Tudor: inconclusive; Sfp inh: inactive; HP1b binding inh: inactive

What do the screens show for `CCOC(=O)c1[nH]c2cc(OC)c(OC)cc2c1NC(=O)CN1CCN(C)CC1`?
G9a inh: inconclusive; Sfp inh: inactive; BAZ2B inh: inactive

Results for O=c1cc(-c2ccc(O)cc2)oc2cc(O)cc(O)c12 ?
G9a inh: inactive; JMJD2A Tudor: inactive; Sfp inh: 31.6µM!; HP1b binding inh: inactive

How did COc1ccccc1N(C)S(=O)(=O)c1ccc(C(=O)Nc2cccc(Br)c2)cc1 do in these assays?
JMJD2A Tudor: inactive; HP1b binding inh: inactive

How did CCN(CC)C(=O)CSC1=C(C#N)C(c2ccco2)C(C(=O)OCCOC)=C(C)N1 (centres undefined) do in these assays?
G9a inh: 25µM; JMJD2A Tudor: 79µM!; Sfp inh: 56µM; HP1b binding inh: inactive; BAZ2B inh: inconclusive

How did CCS(=O)(=O)n1nc(-c2ccco2)nc1SC do in these assays?
G9a inh: inconclusive; JMJD2A Tudor: 28µM; Sfp inh: 35µM; HP1b binding inh: inconclusive; BAZ2B inh: inactive

What do the screens show for `O=C(NC1CCCC1)C(c1ccncc1)N(Cc1ccccc1)C(=O)c1ccc(-c2ccccc2)[nH]1` (centres undefined)?
G9a inh: inactive; JMJD2A Tudor: inconclusive; Sfp inh: 18µM; HP1b binding inh: inactive; BAZ2B inh: 45µM

What do the screens show for `COc1ccccc1C(=O)N/N=C/c1ccc2c(c1)OCO2`?
G9a inh: inactive; JMJD2A Tudor: inactive; Sfp inh: inactive; HP1b binding inh: inactive; BAZ2B inh: inactive

What do the screens show for `COC(=O)c1ccc(NC(=O)c2cc(=O)c3ccc(C)cc3o2)cc1`?
G9a inh: inactive; JMJD2A Tudor: inactive; HP1b binding inh: inactive; BAZ2B inh: inactive

How did O=c1cc(-c2ccccc2)ss1 do in these assays?
JMJD2A Tudor: inactive; HP1b binding inh: inconclusive

Results for c1ccc(CSc2nnc(Cc3ccccc3)o2)cc1 ?
G9a inh: inconclusive; JMJD2A Tudor: 79µM; Sfp inh: inconclusive; HP1b binding inh: inactive; BAZ2B inh: inactive

How did O=c1c2nccnc2[nH]c(=S)n1Cc1ccccc1 do in these assays?
G9a inh: 40µM; JMJD2A Tudor: inactive; Sfp inh: inactive; HP1b binding inh: inactive

What do the screens show for `Cn1cc(C(c2ccccc2OCC(=O)O)c2cn(C)c3ccccc23)c2ccccc21`?
G9a inh: inactive; JMJD2A Tudor: 14.1µM; Sfp inh: inactive; HP1b binding inh: inconclusive; BAZ2B inh: 50.1µM

What do the screens show for `Fc1ccccc1/C=N/n1c(COc2ccccc2)n[nH]c1=S`?
G9a inh: 2.2µM; JMJD2A Tudor: 32µM; Sfp inh: 56µM; HP1b binding inh: inconclusive; BAZ2B inh: inconclusive

Results for O=C(CN1CCN(C(=O)c2cncn2-c2ccccc2)CC1)Nc1ccccc1Cl ?
G9a inh: inactive; JMJD2A Tudor: inactive; HP1b binding inh: inactive; BAZ2B inh: inactive

Results for O=C1C2CCCCN2C(=O)N1CCCCN1CCN(c2cccc(Cl)c2)CC1 (centres undefined) ?
G9a inh: inconclusive; JMJD2A Tudor: inactive; Sfp inh: inactive; HP1b binding inh: inactive; BAZ2B inh: inactive

How did CCOc1ccc(C2c3c(oc4ccccc4c3=O)C(=O)N2Cc2ccc3c(c2)OCO3)cc1 (centres undefined) do in these assays?
G9a inh: inactive; JMJD2A Tudor: inactive; HP1b binding inh: inactive; BAZ2B inh: inactive

Results for CN1CCC(N(C)C(=O)Cc2ccccc2[N+](=O)[O-])CC1 ?
G9a inh: inactive; JMJD2A Tudor: inactive; Sfp inh: inactive; HP1b binding inh: inactive; BAZ2B inh: inactive

What do the screens show for `COCCCN1C(=O)C2C(C(=O)Nc3cc(C)cc(C)c3)C3C=CC2(O3)C1C(=O)NC1CCCCC1` (centres undefined)?
G9a inh: 89.1µM; JMJD2A Tudor: inactive; Sfp inh: 39.8µM; HP1b binding inh: inactive; BAZ2B inh: inactive

How did Cc1ccc(C(=O)NCc2cccc(C(F)(F)F)c2)cc1S(=O)(=O)N1CCCCC1 do in these assays?
G9a inh: inactive; JMJD2A Tudor: inactive; HP1b binding inh: inactive; BAZ2B inh: inactive

How did Cc1c(Nc2c3c(c(C#N)c4nc5ccccc5n24)CCC3)c(=O)n(-c2ccccc2)n1C do in these assays?
G9a inh: 50.1µM; Sfp inh: inactive; BAZ2B inh: inactive

What do the screens show for `CC(=O)c1ccc(N2CCN(c3ccccc3O)CC2)c([N+](=O)[O-])c1`?
G9a inh: 45µM; JMJD2A Tudor: inconclusive; Sfp inh: inactive; HP1b binding inh: inconclusive; BAZ2B inh: inconclusive

What do the screens show for `CCOC(=O)C1=C(CSc2nc3c(cc2C#N)CCC3)OC(N)=C(C#N)C1c1ccccc1` (centres undefined)?
G9a inh: inactive; JMJD2A Tudor: 25.1µM; Sfp inh: 20µM; HP1b binding inh: inactive; BAZ2B inh: inactive
